The source of these data is PubChem BioAssay.

Chain of Neurogenic locus notch homolog protein 2 (Homo sapiens) (Q04721 whole entry, looked up): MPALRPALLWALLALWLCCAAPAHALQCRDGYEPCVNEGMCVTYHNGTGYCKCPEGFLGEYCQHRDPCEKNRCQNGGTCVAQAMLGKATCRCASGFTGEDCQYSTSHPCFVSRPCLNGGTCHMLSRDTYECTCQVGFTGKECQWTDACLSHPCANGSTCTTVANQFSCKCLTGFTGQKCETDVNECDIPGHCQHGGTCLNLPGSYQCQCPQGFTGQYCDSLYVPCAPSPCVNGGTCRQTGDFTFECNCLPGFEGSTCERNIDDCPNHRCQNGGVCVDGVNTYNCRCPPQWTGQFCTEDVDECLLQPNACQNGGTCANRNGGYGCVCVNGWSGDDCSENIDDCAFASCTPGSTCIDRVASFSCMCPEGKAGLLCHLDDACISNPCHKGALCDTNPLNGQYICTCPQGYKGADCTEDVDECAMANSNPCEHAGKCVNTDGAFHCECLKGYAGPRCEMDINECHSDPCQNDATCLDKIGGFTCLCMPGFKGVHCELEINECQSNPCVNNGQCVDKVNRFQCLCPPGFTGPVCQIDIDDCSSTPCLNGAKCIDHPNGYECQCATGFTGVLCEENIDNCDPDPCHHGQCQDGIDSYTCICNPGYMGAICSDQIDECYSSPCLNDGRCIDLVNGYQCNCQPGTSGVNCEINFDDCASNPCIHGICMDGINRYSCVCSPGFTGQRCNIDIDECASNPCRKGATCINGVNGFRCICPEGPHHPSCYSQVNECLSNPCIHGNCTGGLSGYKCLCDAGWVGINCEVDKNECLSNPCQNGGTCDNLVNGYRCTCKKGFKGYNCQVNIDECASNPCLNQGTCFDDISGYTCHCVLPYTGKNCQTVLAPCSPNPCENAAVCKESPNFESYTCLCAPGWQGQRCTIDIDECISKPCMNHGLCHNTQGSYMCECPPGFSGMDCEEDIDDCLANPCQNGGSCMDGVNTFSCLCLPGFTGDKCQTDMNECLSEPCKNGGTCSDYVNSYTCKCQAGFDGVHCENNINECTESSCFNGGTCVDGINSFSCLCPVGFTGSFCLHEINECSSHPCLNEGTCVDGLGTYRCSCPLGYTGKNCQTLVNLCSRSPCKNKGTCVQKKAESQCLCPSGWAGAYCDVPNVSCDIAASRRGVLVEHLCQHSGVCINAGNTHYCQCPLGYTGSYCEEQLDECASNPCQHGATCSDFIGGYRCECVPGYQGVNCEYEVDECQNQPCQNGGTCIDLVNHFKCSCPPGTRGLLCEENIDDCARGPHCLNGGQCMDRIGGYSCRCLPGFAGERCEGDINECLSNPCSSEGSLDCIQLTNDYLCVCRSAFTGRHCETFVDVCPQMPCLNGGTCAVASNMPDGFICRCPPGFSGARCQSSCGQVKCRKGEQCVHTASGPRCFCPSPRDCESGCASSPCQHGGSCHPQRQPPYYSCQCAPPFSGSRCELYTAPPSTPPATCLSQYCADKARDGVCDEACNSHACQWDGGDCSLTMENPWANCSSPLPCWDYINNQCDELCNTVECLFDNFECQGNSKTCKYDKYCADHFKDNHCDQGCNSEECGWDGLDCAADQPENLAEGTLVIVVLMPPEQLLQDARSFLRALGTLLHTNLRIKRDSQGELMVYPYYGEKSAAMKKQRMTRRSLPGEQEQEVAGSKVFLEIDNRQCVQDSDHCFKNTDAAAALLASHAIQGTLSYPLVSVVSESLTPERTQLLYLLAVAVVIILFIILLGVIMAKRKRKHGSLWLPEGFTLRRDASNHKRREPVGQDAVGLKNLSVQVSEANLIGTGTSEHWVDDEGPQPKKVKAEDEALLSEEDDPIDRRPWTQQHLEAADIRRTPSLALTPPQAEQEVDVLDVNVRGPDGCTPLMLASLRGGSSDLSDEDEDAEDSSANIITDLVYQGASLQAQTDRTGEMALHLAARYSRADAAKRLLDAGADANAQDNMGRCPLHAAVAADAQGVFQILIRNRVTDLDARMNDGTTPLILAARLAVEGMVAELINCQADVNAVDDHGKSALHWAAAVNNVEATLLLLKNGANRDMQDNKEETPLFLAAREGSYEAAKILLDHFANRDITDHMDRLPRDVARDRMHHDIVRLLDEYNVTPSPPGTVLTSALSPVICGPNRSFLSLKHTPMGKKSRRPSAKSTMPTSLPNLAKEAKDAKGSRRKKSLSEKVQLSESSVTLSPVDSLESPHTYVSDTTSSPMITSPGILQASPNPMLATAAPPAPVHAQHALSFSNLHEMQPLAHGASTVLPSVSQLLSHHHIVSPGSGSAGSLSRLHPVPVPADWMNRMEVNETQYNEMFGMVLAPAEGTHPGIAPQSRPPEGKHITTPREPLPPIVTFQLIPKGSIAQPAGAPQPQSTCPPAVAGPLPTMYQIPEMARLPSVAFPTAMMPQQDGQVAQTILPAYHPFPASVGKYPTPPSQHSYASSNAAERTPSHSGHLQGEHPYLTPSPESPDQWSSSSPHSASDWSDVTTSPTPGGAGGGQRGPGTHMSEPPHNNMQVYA

This assay has as its target Neurogenic locus notch homolog protein 2 (Homo sapiens) (UniProt Q04721). The assay is described as follows: Notch2 binders on small-molecule microarrays, primary screen, biochemical, small-molecule microarray, 635 nm fluorescence, stem cell growth factors (AID 1073). The settings on record: Notch2 binding, higher = more signal.
The compound `CC#CC(=O)Oc1ccc(Br)cc1C=CC(=O)OCC` yielded a composite z-score of -0.497.
For `CCCC(=O)N(CCc1c[nH]c2ccccc12)[C@@H]1CC(C(=O)NCCO)=C[C@H](Oc2c(I)cc(CO)cc2OC)[C@H]1O`, the composite z-score was -0.11.
`COCCOC(=O)N1C(=O)[C@@]2(c3ccccc31)[C@H](C(=O)N1CCCCCCC1)[C@H]1C(=O)O[C@H](c3ccccc3)[C@H](c3ccccc3)N1[C@@H]2c1ccc(OCCO)cc1`: the composite z-score worked out at 1.75.
The compound `CCOC(=O)C[C@H]1[C@H](OC(=O)c2cc3ccccc3oc2=O)[C@@H](NC(=O)CC(C)C)c2cc(OCCCO)ccc2N1C(=O)c1ccccc1` gave a composite z-score of 0.3.
The same measure for `O=C1OCC=C[C@H]2OC34C=CCN(CCN5CCOCC5)C(=O)[C@H]3N(CCO)C(=O)[C@@H]4[C@@H]12` (some centres not stated): -0.273; for `COCC(=C=CC[C@H](O)c1cccc(OCCO)c1)CCO`: -0.137; for `C#CCN1[C@H](/C=C/C2CC2)[C@H](Cc2ccccc2)OC(=O)[C@@H]1Cc1ccccc1`: -0.343.
Regarding `O[C@@H](Cc1ccccc1)[C@@H](/C=C/C1CC1)NCc1cccc(Cl)c1`, the composite z-score is -1.43.
The compound `C=C(/C(=C/C[C@H](OC(C)=O)c1ccc(OCCO)cc1)c1cc(C(=O)OC)ccc1OC)C(C)C` showed a composite z-score of 0.219.
As for `CCCC[C@@H]1C[C@H]1[C@@H](NC(=O)c1cccnc1)c1ccc(Cl)cc1`, the figure is -1.69; as for `CC(C)[C@@H](C(=O)O)n1cc(C2(O)CCCCC2)nn1`, 0.63.
`CC(C)CCC[C@@H](C)[C@H]1CC[C@@]2(C)C3=C(CC[C@]12C)[C@@]1(C)CC[C@H](OC(=O)c2ccc(C(F)(F)F)nc2)C(C)(C)C1CC3` (some centres not stated) displayed a composite z-score of 0.443.
